{
  "source": "PubChem BioAssay (EPA / NIEHS)",
  "key": {"[1]": {"tested_on": "rat Monoamine Oxidase, MAO-A, Peripheral (MAOAP), gene 29253", "assay": "NVS_ENZ_rMAOAP: NovaScreen (NVS) Enzymatic Assay for rat Monoamine Oxidase, MAO-A, Peripheral (MAOAP) (AID 2283237)", "outline": "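Scintillation counting tracked MAO-A activity in a cell-free rat liver mitochondrial membrane prep, read 1.17 hours after compound addition. Single-point duplicate testing at 25 uM preceded concentration-response follow-up; activity was fitted relative to DMSO.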"}, "[2]": {"target": "guinea pig Leukotriene D4 Receptor (LTD4), CYSLTR1 (gene 100135514) (UniProt Q2NNR5)", "sequence (Q2NNR5 whole entry, looked up)": "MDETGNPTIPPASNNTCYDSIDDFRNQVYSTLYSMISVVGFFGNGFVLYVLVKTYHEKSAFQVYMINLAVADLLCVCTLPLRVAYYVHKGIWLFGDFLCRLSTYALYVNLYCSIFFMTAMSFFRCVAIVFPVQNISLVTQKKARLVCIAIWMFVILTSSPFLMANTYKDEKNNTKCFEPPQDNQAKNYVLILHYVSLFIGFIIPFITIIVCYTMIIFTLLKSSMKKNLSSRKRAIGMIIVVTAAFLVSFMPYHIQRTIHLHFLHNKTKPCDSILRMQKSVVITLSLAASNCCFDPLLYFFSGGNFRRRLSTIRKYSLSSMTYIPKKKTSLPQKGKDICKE", "assay": "NVS_GPCR_gLTD4: NovaScreen (NVS) G Protein-Coupled Receptor Assay for guinea pig Leukotriene D4 Receptor (LTD4) (AID 2283248)", "outline": "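Guinea pig lung membrane preparation; bound radioligand measured by filter scintillation after 1 h, loss of signal versus DMSO marking displacement. Compounds tested at 25 uM in duplicate, hits retested to max 50 uM.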"}, "[3]": {"tested_on": "bovine Angiotensin II Receptor Type 2 (AT2), gene 407157", "assay": "NVS_GPCR_bAT2: NovaScreen (NVS) G Protein-Coupled Receptor Assay for bovine Angiotensin II Receptor Type 2 (AT2) (AID 2283240)", "description": "NVS_GPCR_bAT2 is a biochemical, single-readout assay that uses extracted gene-proteins from Bovine cerebellar membranes in a tissue-based cell-free assay. Measurements were taken 1 hour after chemical dosing in a 96-well plate.NVS_GPCR_bAT2 is one of one assay component(s) measured or calculated from the NVS_GPCR_bAT2 assay. It is designed to make measurements of radioligand binding, a form of binding reporter, as detected with scintillation counting signals by Filter-based radiodetection technology.Data from the assay component NVS_GPCR_bAT2 was analyzed into 1 assay endpoint. This assay endpoint, NVS_GPCR_bAT2, was analyzed in the positive analysis fitting direction relative to DMSO as the negative control and baseline of activity. Using a type of binding reporter, loss-of-signal activity can be used to understand changes in the binding as they relate to the gene AGTR2. Furthermore, this assay endpoint can be referred to as a primary readout, because the performed assay has only produced 1 assay endpoint. To generalize the intended target to other relatable targets, this assay endpoint is annotated to the gpcr intended target family, where the subfamily is rhodopsin-like receptor. […]"}, "[4]": {"target": "rat Monoamine Oxidase, MAO-B, Peripheral (MAOBP), Maob (gene 25750) (UniProt P19643)", "sequence (P19643 whole entry, looked up)": "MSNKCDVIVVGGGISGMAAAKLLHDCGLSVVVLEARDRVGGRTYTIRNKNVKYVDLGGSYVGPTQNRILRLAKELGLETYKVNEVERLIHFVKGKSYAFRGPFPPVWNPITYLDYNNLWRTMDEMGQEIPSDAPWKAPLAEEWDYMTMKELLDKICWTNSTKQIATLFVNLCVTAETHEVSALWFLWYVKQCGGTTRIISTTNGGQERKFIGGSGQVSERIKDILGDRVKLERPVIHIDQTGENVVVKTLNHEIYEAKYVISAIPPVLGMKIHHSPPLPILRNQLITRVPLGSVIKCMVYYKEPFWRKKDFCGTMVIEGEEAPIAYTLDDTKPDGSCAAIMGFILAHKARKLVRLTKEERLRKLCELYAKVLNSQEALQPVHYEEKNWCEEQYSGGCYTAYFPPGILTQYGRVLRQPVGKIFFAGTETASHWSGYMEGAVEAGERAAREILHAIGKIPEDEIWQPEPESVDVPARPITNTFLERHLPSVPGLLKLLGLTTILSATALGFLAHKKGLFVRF", "assay": "NVS_ENZ_rMAOBP: NovaScreen (NVS) Enzymatic Assay for rat Monoamine Oxidase, MAO-B, Peripheral (MAOBP) (AID 2283242)", "description": "NVS_ENZ_rMAOBP is a biochemical, single-readout assay that uses extracted gene-proteins from Rat brain in a tissue-based cell-free assay. Measurements were taken 1.17 hours after chemical dosing in a 96-well plate.NVS_ENZ_rMAOBP is one of one assay component(s) measured or calculated from the NVS_ENZ_rMAOBP assay. It is designed to make measurements of enzyme activity, a form of enzyme reporter, as detected with scintillation counting signals by Lysate-based radiodetection technology.Data from the assay component NVS_ENZ_rMAOBP was analyzed into 1 assay endpoint. This assay endpoint, NVS_ENZ_rMAOBP, was analyzed in the positive analysis fitting direction relative to DMSO as the negative control and baseline of activity. Using a type of enzyme reporter, loss-of-signal activity can be used to understand changes in the enzymatic activity as they relate to the gene Maob. Furthermore, this assay endpoint can be referred to as a primary readout, because this assay has produced multiple assay endpoints where this one serves a enzymatic activity function. To generalize the intended target to other relatable targets, this assay endpoint is annotated to the oxidoreductase intended target family, where the subfamily is monoamine oxidase. […]"}, "[5]": {"target": "Adenosine receptor A1 (Bos taurus) (UniProt P28190)", "sequence (P28190 whole entry, looked up)": "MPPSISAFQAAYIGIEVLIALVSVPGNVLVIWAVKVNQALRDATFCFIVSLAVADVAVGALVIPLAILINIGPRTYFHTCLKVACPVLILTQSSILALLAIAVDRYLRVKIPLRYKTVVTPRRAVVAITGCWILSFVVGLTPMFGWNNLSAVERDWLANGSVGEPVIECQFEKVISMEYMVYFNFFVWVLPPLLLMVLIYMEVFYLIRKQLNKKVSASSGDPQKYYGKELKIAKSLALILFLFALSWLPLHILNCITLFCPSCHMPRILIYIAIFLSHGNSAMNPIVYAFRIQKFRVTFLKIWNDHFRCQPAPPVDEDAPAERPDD", "assay": "NVS_GPCR_bAdoR_NonSelective: NovaScreen (NVS) G Protein-Coupled Receptor Assay for bovine Adenosine Receptor (AdoR), Non-selective Binding (AID 2283244)", "outline": "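Cell-free binding with membranes from bovine striatum: radioligand displaced by test chemical, read after 1 h by filtration and scintillation. Single-point 25 uM duplicate primary, 50 uM top concentration in follow-up curves, DMSO baseline.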"}, "[6]": {"target": "human Serotonin, 5-Hydroxytryptamine Receptor 5A (5HT5A), HTR5A (gene 3361) (UniProt P47898)", "sequence (P47898 whole entry, looked up)": "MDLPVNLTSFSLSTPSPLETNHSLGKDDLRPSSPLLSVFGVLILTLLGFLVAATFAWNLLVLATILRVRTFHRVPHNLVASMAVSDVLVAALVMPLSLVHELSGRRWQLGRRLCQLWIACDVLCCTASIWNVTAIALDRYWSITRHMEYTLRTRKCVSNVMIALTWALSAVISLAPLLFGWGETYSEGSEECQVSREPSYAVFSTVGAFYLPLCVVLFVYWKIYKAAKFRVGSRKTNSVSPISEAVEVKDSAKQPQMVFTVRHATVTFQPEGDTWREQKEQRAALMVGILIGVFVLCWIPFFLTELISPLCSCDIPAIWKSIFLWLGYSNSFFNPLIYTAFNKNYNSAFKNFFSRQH", "assay": "NVS_GPCR_h5HT5A: NovaScreen (NVS) G Protein-Coupled Receptor Assay for human Serotonin, 5-Hydroxytryptamine Receptor 5A (5HT5A) (AID 2283251)", "outline": "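Membranes from HEK293 cells, radioligand binding read by filtration and scintillation after 1 h. Single-concentration duplicate testing at 25 uM, then concentration-response for actives; positive-direction fitting relative to DMSO.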"}},
  "note": "Records with an inconclusive call do not appear. Calls of active or inactive are those of the source. How the source made its calls: active means hit-call score of the fitted dose curve at least 0.9, where 1 is the maximum; inconclusive means response in the unintended direction; inactive means score below 0.9.",
  "data": [
    {"smiles": "ClC(Cl)c1ccccc1", "values": [
      {"measurement": "outcome", "setting": "[1]", "result": "inactive"},
      {"measurement": "outcome", "setting": "[2]", "result": "inactive"}
    ]},
    {"smiles": "Cc1ccc(O)cc1C", "values": [
      {"measurement": "outcome", "setting": "[1]", "result": "inactive"}
    ]},
    {"smiles": "Cc1ccc(N)cc1N", "values": [
      {"measurement": "outcome", "setting": "[3]", "result": "inactive"}
    ]},
    {"smiles": "CCOC(=O)c1ccccc1C(=O)OCC", "values": [
      {"measurement": "outcome", "setting": "[4]", "result": "inactive"}
    ]},
    {"smiles": "CCN(CC)c1ccccc1", "values": [
      {"measurement": "outcome", "setting": "[4]", "result": "inactive"}
    ]},
    {"smiles": "CCCN(CCC)c1c([N+](=O)[O-])cc(C(C)C)cc1[N+](=O)[O-]", "values": [
      {"measurement": "outcome", "setting": "[5]", "result": "inactive"}
    ]},
    {"smiles": "CSC(C)(C)C=NO", "values": [
      {"measurement": "outcome", "setting": "[5]", "result": "inactive"}
    ]},
    {"smiles": "c1nc[nH]n1", "values": [
      {"measurement": "outcome", "setting": "[2]", "result": "inactive"}
    ]},
    {"smiles": "CCCCN(CCCC)SN(C)C(=O)Oc1cccc2c1OC(C)(C)C2", "values": [
      {"measurement": "outcome", "setting": "[6]", "result": "inactive"}
    ]}
  ]
}
